Source: PubChem BioAssay
Rows were chosen to be rich in hits. Some 2.4% of all compounds tested hit in one or more screens of this group.
STAT3 inh = STAT3 signaling inhibition | 190,000 tested, 0.89% active | inhibition, % at 5.5 µM | AID 862 | U3A cells, IL-6 STAT3-luciferase reporter, luminescence; host cell line lacks STAT1;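 active = inhibition above the mean inhibition across all screened compounds plus 3 SD, cut at about 44% in these data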;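 note: 0% = DMSO only wells and 100% = 100 µM nifuroxazide control wells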
HSF1 inh = HSF1 inhibition. NIH3T3-HGL HSE-luciferase, MG132-induced, luminescence 8 h; stronger effect = lower value. activity change, negative = inhibition, % at 7.5 µM (by protocol). 300,000 tested, 0.77% active. AID 2098;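 active = more than half of replicate wells show activity change below -50%, luminescence cut by over half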;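 note: luciferase reports HSF-1 transcriptional activity via heat shock element; 0% = median of DMSO wells and -100% = zero luminescence signal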
TRAIL sens C8 = caspase-8 TRAIL sensitization; inhibition (viability loss, TRAIL sensitization), % at 10 µM; NB7+C8 cells + TRAIL, ATPlite viability luminescence; AID 624354; 360,000 tested, 1% active;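 active = compounds causing at least 50% loss of cell viability in the single-dose screen, relative to plate controls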
HSP90 inh = HSP90 refolding inhibition in rabbit reticulocyte lysate | luciferase refolding luminescence, 3 h | inhibition, % at 5.6 µM | 290,000 tested, 0.91% active;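 active = inhibition above the screen-wide mean plus 3 SD, computed separately per campaign, cut at about 16% in these data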;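 note: 0% = DMSO wells and 100% = 60 µM geldanamycin wells; inhibitors lower the luminescence because luciferase stays unfolded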
STAT1 inh = inhibitors of IFN-gamma induced STAT1 signaling. NIH 3T3 STAT1-luciferase reporter, luminescence. inhibition, % at 5.5 µM. 200,000 tested, 0.35% active. AID 920;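 active = inhibition above a set limit, the mean inhibition across all tested compounds plus 3 SD, cut at about 34% in these data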;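 note: 0% = IFN-gamma with DMSO and 100% = IFN-gamma with 300 µM nifuroxazide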
PPC-1+TRAIL kill = kills PPC-1 cancer cells in the presence of TRAIL | cell killing (% activity), % at 4 µM or 5 µM | PPC-1 cells + TRAIL, ATPLite viability luminescence | 220,000 tested, 0.41% active;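 active = cell killing above 50% in the first pass at 4 µM, then a duplicate retest at 5 µM averaging 50% or more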;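 note: plate controls were cells with TRAIL plus DMSO for no effect and medium-only wells lacking cells for full effect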
An asterisk follows results filed as active; . = no result given.

SMILES | STAT3 inh | HSF1 inh | TRAIL sens C8 | HSP90 inh | STAT1 inh | PPC-1+TRAIL kill
Clc1ccc(SCc2nc3ccccc3[nH]2)cc1 | 13 | 31 | 17 | -5 | -12 | 20
Cc1cc(N)n(-c2cc(C)c3ccccc3n2)n1 | 3 | 8 | 60* | 4 | -13 | 48
CCCCCC(O)CCCC(=O)O (centres undefined) | . | . | -1 | . | . | .
CC1(C)CNC(=O)c2sc(NC(=O)c3ccccc3)nc2C1 | -4 | 12 | 12 | 4 | -26 | -5
O=S(=O)(Nc1cc(Sc2cccc3cccnc23)c(O)c2ccccc12)c1ccccc1 | -96 | 204 | . | -3 | 4 | 70*
COc1ccc(-c2nn(-c3ccccc3)cc2/C=C/C(=O)OCC(=O)Nc2ccccc2C#N)cc1 | 2 | 0 | 48 | -5 | -1 | 23
CCOc1cc(/C=C\[N+](=O)[O-])ccc1OCC(=O)Nc1ccccc1C | -4 | -62* | 64* | 0 | -6 | 2
CSc1ncnc2c1ncn2CCCN1CCN(Cc2c(C)cc(C)cc2C)CC1 | . | . | 35 | . | . | .
Cc1ccc(/C(N)=N/OC(=O)C23CC4CC(CC(C4)C2)C3)cc1 | -4 | -13 | 88* | 0 | -17 | 25
CC1(c2nc3ccccc3[nH]2)CCC2=Nc3ccccc3CN21 (centres undefined) | . | . | -5 | . | . | .
CN(C)CCCN(C(=O)c1ccc(C(=O)c2ccccc2)cc1)c1nc2ccc(F)cc2s1 | . | -3 | 49* | 2 | . | .
CSc1nc(=O)[nH]nc1Sc1ccccc1 | . | . | -11 | . | . | .
CCCCC(=O)Nc1sc(C(=O)N(CC)CC)c(C)c1C(=O)OC | 2 | -88* | -5 | 3 | 0 | 4
Cc1cnc(-c2nc3ccccc3n2C(C)C(=O)Nc2c(C)cccc2C)cn1 (centres undefined) | . | . | -8 | . | . | .
CCN(CC)S(=O)(=O)c1cc(C(=O)Nc2cc(C)on2)ccc1Cl | . | -61* | 4 | -1 | . | .
CCN1C(=O)C(CC(=O)Nc2ccc(OC)cc2)N(Cc2ccc3c(c2)OCO3)C1=S (centres undefined) | -3 | -78* | 5 | 1 | 6 | -16
Nc1nc(F)nc2c1ncn2[C@@H]1O[C@H](CO)[C@@H](O)[C@H]1O | . | -56* | 57* | . | . | .
CC(=O)c1cccc(-c2ccnc3c2CC(C(=O)Nc2cccc(OC(F)(F)F)c2)O3)c1 (centres undefined) | . | . | 8 | . | . | .
N#CCc1nn(-c2ccccc2)c2ncnc(N)c12 | . | -60* | -4 | 1 | . | 14
c1ccc(-c2noc(COc3ccc4c(c3)OCO4)n2)cc1 | -11 | 46 | 3 | -4 | -27 | 26
COc1ccc2c(c1)c(=O)oc1cc(OCC(=O)NCC3CCC(C(=O)O)CC3)ccc12 (centres undefined) | . | -5 | 0 | -2 | . | .
O=C(N/N=C\c1ccc(CNS(=O)(=O)c2ccc(Cl)cc2)o1)C(=O)Nc1ccc(Oc2ccccc2)cc1 | -6 | . | 54* | 2 | 4 | 1
CN(c1ccccc1)S(=O)(=O)c1cccc(C(=O)NCC(c2cccs2)N2CCOCC2)c1 (centres undefined) | . | . | -11 | . | . | .
Cc1cccc(N/C=C/C(=O)c2cccs2)c1C | 26 | 10 | 79* | 4 | -31 | 59*
CC1Cc2ccccc2N1CC(=O)NC(=O)NCc1ccccc1 (centres undefined) | 2 | -75* | 0 | 0 | -7 | -21
SMILES | STAT3 inh | HSF1 inh | TRAIL sens C8 | HSP90 inh | STAT1 inh | PPC-1+TRAIL kill
Oc1ccc(C2=NN(c3ccccc3)C(c3ccc(F)cc3)C2)cc1 (centres undefined) | . | -75* | 3 | 1 | . | .
CC(=O)c1ccc(NC(=O)c2ccc(C)c(S(=O)(=O)N3CCOCC3)c2)cc1 | . | -2 | -4 | -2 | . | .
Cc1ccc(N(NC(=O)C(O)(c2ccccc2)c2ccccc2)C(=O)CCl)cc1 | 2 | 72 | 54* | -1 | 0 | 30
Cc1ccc(NC(=O)c2cccc(OC(F)F)c2)c(OC(F)F)c1 | 16 | -7 | 2 | 2 | 4 | 17
COc1ccc(/C(N)=N/OC(=O)CSc2ccccc2)cc1 | 10 | -1 | 5 | 4 | -18 | -18
Nc1ccc(Cn2ccc3c4c(N)nc(N)nc4ccc32)cc1 | . | . | 74* | . | . | .
O=C(NCc1ccccc1)c1c(Cl)nc(Cl)c(Cl)c1Cl | . | 35 | 94* | -4 | . | .
O=C(COc1ccc(/C=N/NC(=O)c2cc3ccccc3o2)cc1Br)Nc1ccccc1 | -4 | 25 | 59* | -1 | -22 | 33
C[C@@H]1COc2cc(N3CC[C@H](O)C3)ccc2S(=O)(=O)N1 | . | . | -4 | . | . | .
O=C(CSc1ncnc2nc[nH]c12)c1ccccc1 | -9 | -16 | 24 | -3 | -21 | 5
O=C(c1cccs1)c1no[n+]([O-])c1C(=O)c1cccs1 | -18 | 1 | 92* | 2 | 14 | 13
CCN1C(=O)[C@H]2[C@@H](c3ccc(C(F)(F)F)cc3)N[C@]3(CCCN(CC4CCCCC4)C3=O)[C@H]2C1=O | . | . | 1 | . | . | .
CC/C(=N\NC(=O)c1csc(C)c1C)c1cccs1 | 12 | 5 | 50* | -2 | -43 | 40
CCN(CC)CCNc1cc(C)c(C#N)c2nc3ccccc3n12 | . | -5 | -12 | 3 | . | .
COc1ccc(Cl)cc1NC(=O)CN(C)C(=O)Cn1c(=O)oc2ccccc21 | . | -58* | 27 | . | . | .
COc1ccc(NC(=O)C2(N(CC(C)C)C(=O)Cn3nnnc3N)CCCCC2)cc1 | -4 | 19 | -16 | 3 | 3 | 56*
COCc1[nH]nc2c1C1(CCSCC1)C(C#N)=C(N)O2 | 1 | -85* | -9 | -4 | -11 | -9
C#Cc1ccc(NC(=O)C2(C)CCN2C(=O)C2(c3ccccc3)CCCC2)cc1 (centres undefined) | . | . | 86* | . | . | .
NC(=O)CSc1nc2ccccc2c(=O)n1Cc1ccco1 | 5 | 4 | 3 | -2 | 1 | 6
CCOC(=O)c1cc2nc(-c3ccco3)cc(C(F)(F)F)n2n1 | 8 | -89* | -5 | -1 | -3 | 8
CCOc1ccc(-c2cc(C(=O)NCc3ccccc3)[nH]n2)c(C)c1 | . | . | 18 | . | . | .
Cc1ccccc1OCC(=O)N1CCN(C(=O)COc2ccccc2C)CC1 | . | 0 | 7 | 3 | . | .
COc1ccc(C/C(N)=N/OC(=O)c2cccc([N+](=O)[O-])c2)cc1 | 12 | 2 | 12 | -2 | 3 | 19
COc1ccc(C(=O)N2CCN=C2SCc2cccnc2)cc1OC | 5 | -66* | -12 | -3 | 6 | -24
COCCCNC(=O)c1cn(CC(C)C)c(=O)c2c1c1ccccc1n2C | -2 | -75* | 9 | 14 | -1 | 4
O=C(Nc1ccc2oc(-c3ccccc3)nc2c1)c1cccs1 | 13 | 44 | 18 | -1 | -55 | 11
